In PubChem BioAssay (Tox21):
Inconclusive results are not listed. Activity calls are given as the source filed them. Unless noted, the call rests on the fitted dose curve; in most records, active means well fitted curve in the direction sought with a large enough effect in the repeat runs; inconclusive means weak or mixed curves; inactive means no such curve, though single readings can be large; an effect the other way counts as inactive or inconclusive.

Assays:
[1] = qHTS assay to identify small molecule agonists of the estrogen receptor alpha (ER-alpha) signaling pathway in the presence of an antagonist - cell viability counter screen (AID 1259386);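 further: cells exposed to compounds for 22 h at 37 °C before the viability read; nearly all actives have a fitted effect of over 30% in size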; further: potency means the concentration at half of the fitted maximal effect; on activity change, negative = cytotoxicity: series mostly up to about 92 µM
In short: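 Viability counter screen using VM7Luc4E2 (full-length ER-alpha, four ERE-luciferase). The cells were treated with compounds alongside ICI-182,780 10.0nM for 22hr, and live-cell protease fluorescence was quantified with CellTiter-Fluor.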

[2] = target: Progesterone receptor (Homo sapiens) (UniProt P06401); assay: qHTS assay to identify small molecule agonists of the progesterone receptor (PR) signaling pathway (AID 1346784; calls by dose curve; further: nearly all actives have a fitted effect of over 30% in size)
In short: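 HEK 293T PR-UAS-bla reporter cells, 2% charcoal-stripped FBS; 6 hr settle at 37C/5% CO2, compound (DMSO) 16 hr, LiveBLAzer B/G FRET substrate 2 hr RT, fluorescence intensity read.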

[3] = qHTS assay to identify small molecule antagonists of the progesterone receptor (PR) signaling pathway - cell viability counter screen (AID 1346798); further: nearly all actives have a fitted effect of over 50% in size; further: potency means the concentration at half of the fitted maximal effect; on activity change, negative = cytotoxicity: series mostly up to about 92 µM
In short: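 Luminescence readout (CellTiter-Glo, 30 min, RT) of viability in PR-UAS-bla HEK293T cells exposed to compound and R5020 agonist for 16 hr at 37C, 5% CO2; run in the same wells as the beta-lactamase reporter read.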

[4] = qHTS assay to identify small molecule agonists of the progesterone receptor (PR) signaling pathway - cell viability counter screen (AID 1346799; calls by dose curve; further: nearly all actives have a fitted effect of over 45% in size; further: potency means the concentration at half of the fitted maximal effect)
In short: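 HEK293T PR-UAS-bla, 3,000 cells/well, 2% charcoal-stripped FBS; 6 h settle, compound 16 h at 37C/5% CO2; LiveBLAzer 2 h RT, then CellTiter-Glo 30 min RT, luminescence read.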

[5] = qHTS assay to identify small molecule antagonists of the TGF-beta/Smad signaling pathway - cell viability counter screen (AID 1346824); further: nearly all actives have a fitted effect of over 50% in size
In short: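 SBE-bla HEK 293T cells, incubated overnight, then compound plus 0.25 ng/mL TGF-beta1 (stock added) for 5 hr at 37 C. Viability was read in the same wells by CellTiter-Glo luminescence after 30 min at room temperature.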

[6] = Caspase-3/7 induction in CHO-K1 cells by small molecules, qHTS cell viability counter screen (AID 1346979); further: nearly all actives have a fitted effect of over 35% in size; further: potency means the concentration at half of the fitted maximal effect
In short: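 CHO-K1 wt, 1,500 cells/well; 5hr pre-incubation 37C/5% CO2; compound pin transfer (DMSO); 16hr exposure; CellTiter-Fluor added, 1hr, fluorescence read.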

[7] = Caspase-3/7 induction in CHO-K1 cells by small molecules, qHTS assay (AID 1346980); further: nearly all actives have a fitted effect of over 15% in size; further: potency means the concentration at half of the fitted maximal effect
In short: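 Wild-type CHO-K1 cells exposed to compounds for 17hr at 37 C, 5% CO2. Caspase-3/7 activity then measured by Caspase-Glo 3/7 luminescence after 30min at room temperature.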

[8] = target: Nuclear receptor subfamily 1 group I member 2 (Homo sapiens) (UniProt O75469); assay: Human pregnane X receptor (PXR) small molecule agonists, qHTS assay (AID 1346982); further: nearly all actives have a fitted effect of over 35% in size; further: potency means the concentration at half of the fitted maximal effect
In short: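 Compound-induced hPXR transactivation of a CYP3A4 luciferase reporter was scored in HepG2 PXR-Luc cells over 24 hr at 37 C, 5% CO2, by luminescence.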

[9] = target: Acetylcholinesterase (Homo sapiens) (UniProt P22303); assay: Acetylcholinesterase (AChE) small molecule antagonists: colormetric cell-based qHTS assay (AID 1347395; calls by dose curve; further: nearly all actives have a fitted effect of over 30% in size; further: potency means the concentration at half of the fitted maximal effect)
In short: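 SH-SY5Y cells; cpd 30 min 37 C; + DTNB/acetylthiocholine, 90 min 37 C; colorimetric thiocholine read; qHTS.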

[10] = target: Acetylcholinesterase (Homo sapiens) (UniProt P22303); assay: Acetylcholinesterase (AChE) small molecule antagonists: enzyme-based qHTS assay (AID 1347397; calls by dose curve; further: nearly all actives have a fitted effect of over 55% in size; further: potency means the concentration at half of the fitted maximal effect); details: Potency: AChE enzyme activity inhibition
In short: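 Enzyme inhibition was scored from DTNB-detected thiocholine formed by recombinant human AChE acting on acetylthiocholine. The 30 min compound preincubation and 10 min substrate reaction were both run at room temperature, with DMSO as vehicle control.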

[11] = qHTS assay to identify small molecule agonists of the TGF-beta/Smad signaling pathway - cell viability counter screen (AID 1346829); further: top concentration of the series differs between compounds; nearly all actives have a fitted effect of over 45% in size
In short: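 CellTiter-Glo luminescence readout; SBE-bla HEK 293T cells, overnight plating, compound 5 hr at 37 C/5% CO2, then bla substrate 2 hr RT, then CellTiter-Glo 30 min RT.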

[12] = qHTS assay to identify small molecule agonists of the TGF-beta/Smad signaling pathway (AID 1346859; active means well fitted activation curve with a large enough effect in the signal ratio in the repeat runs, not every such curve was filed as active; the % refers to the signal ratio; further: series mostly up to about 77 µM)
In short: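 Read-out: fluorescence at 460 and 530 nm (405 nm excitation) after a 2 hr room-temperature incubation with beta-lactamase FRET substrate. SBE-bla HEK 293T cells had been treated with test compounds for 5 hr at 37 C.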

[13] = target: Thyrotropin-releasing hormone receptor (Homo sapiens) (UniProt P34981); assay: qHTS assay to identify small molecule agonists of the thyrotropin-releasing hormone receptor (TRHR) signaling pathway (AID 1346891; calls by dose curve;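 further: HEK293 cells expressing TRHR with calcium dye readout; series mostly up to about 58 µM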)
In short: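 HEK293/TRHR cells, 1500 per well, 18 h 37 °C; Ca dye 2 h 37 °C; pin-tool compound addition (agonist mode); kinetic fluorescence 3 min, 1 s reads; 15 concentrations, triplicate.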

[14] = Human pregnane X receptor (PXR) small molecule agonists, qHTS cell viability counter screen (AID 1346977); further: nearly all actives have a fitted effect of over 50% in size; further: potency means the concentration at half of the fitted maximal effect
In short: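 Fluorescence read-out (CellTiter-Fluor) of viability in PXR-Luc HepG2 cells, multiplexed with the luciferase agonist read. Compounds in DMSO added after 5hr plating; 24hr total exposure at 37C, 5% CO2.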

[15] = Caspase-3/7 induction in HepG2 cells by small molecules, qHTS cell viability counter screen (AID 1346981); further: nearly all actives have a fitted effect of over 30% in size; further: potency means the concentration at half of the fitted maximal effect; on activity change, negative = cytotoxicity: series mostly up to about 92 µM
In short: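 Viability determined by CellTiter-Fluor fluorescence in HepG2 wells also used for the luminescent Caspase-Glo 3/7 read. Compounds were present for 16 hr at 37 C, 5% CO2 before reagent addition.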

[16] = target: Thyrotropin-releasing hormone receptor (Homo sapiens) (UniProt P34981); assay: qHTS assay to identify small molecule antagonists of the thyrotropin-releasing hormone receptor (TRHR) signaling pathway (AID 1346877; active means well fitted inhibition curve with a large enough effect in the repeat runs, not every such curve was filed as active; further: series mostly up to about 51 µM)
In short: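 Following an 18 h incubation at 37 °C and a 2 h calcium dye load, TRHR-HEK293 cells were exposed to compound (5 min, room temperature) and challenged with TRH, 1 nM final.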

[17] = Caspase-3/7 induction in HepG2 cells by small molecules, qHTS assay (AID 1346978); further: nearly all actives have a fitted effect of over 15% in size; further: potency means the concentration at half of the fitted maximal effect
In short: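 Wild-type HepG2 cells, 2,000/well, settled 5 hr at 37 C and 5% CO2, then compound-treated for 17 hr; caspase-3/7 activity read by luminescent Caspase-Glo 3/7 after 30 min at room temperature.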

[18] = target: Progesterone receptor (Homo sapiens) (UniProt P06401); assay: qHTS assay to identify small molecule antagonists of the progesterone receptor (PR) signaling pathway (AID 1346795; active means well fitted inhibition curve with a large enough effect in the signal ratio in the repeat runs, not every such curve was filed as active; the % refers to the signal ratio; further: potency means the concentration at half of the fitted maximal effect)
In short: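 Beta-lactamase reporter, HEK293T PR-UAS-bla line; 2% charcoal-stripped FBS; 6 hr pre-incubation, 37C/5% CO2. Compound + R5020 1 nM final, 16 hr. LiveBLAzer B/G FRET substrate, 2 hr RT; fluorescence intensity read.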
On the % scale 0 is the no-effect control and ±100 the full control effect.

Chain of Nuclear receptor subfamily 1 group I member 2 (Homo sapiens) (O75469 whole entry, looked up): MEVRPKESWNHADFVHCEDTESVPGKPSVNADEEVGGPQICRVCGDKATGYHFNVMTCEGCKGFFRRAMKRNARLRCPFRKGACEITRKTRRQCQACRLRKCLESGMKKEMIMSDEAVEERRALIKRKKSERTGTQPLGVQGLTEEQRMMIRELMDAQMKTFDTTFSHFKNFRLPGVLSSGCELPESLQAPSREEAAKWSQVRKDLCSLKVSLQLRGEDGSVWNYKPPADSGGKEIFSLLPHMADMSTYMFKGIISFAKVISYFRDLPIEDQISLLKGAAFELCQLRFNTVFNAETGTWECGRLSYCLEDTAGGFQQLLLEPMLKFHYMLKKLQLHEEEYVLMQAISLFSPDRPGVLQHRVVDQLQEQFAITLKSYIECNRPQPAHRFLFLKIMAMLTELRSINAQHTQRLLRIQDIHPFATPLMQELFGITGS
Chain of Thyrotropin-releasing hormone receptor (Homo sapiens) (P34981 whole entry, looked up): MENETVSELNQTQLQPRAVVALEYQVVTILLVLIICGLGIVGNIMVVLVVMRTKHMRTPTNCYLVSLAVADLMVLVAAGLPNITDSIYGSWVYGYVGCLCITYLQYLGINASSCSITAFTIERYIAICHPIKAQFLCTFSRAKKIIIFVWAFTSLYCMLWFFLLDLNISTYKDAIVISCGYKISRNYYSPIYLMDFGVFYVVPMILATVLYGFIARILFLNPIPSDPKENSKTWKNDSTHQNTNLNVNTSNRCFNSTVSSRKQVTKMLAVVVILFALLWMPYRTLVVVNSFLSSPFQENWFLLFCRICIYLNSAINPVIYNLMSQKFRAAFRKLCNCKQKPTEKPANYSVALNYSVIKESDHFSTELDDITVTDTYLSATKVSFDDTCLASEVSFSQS
Chain of Acetylcholinesterase (Homo sapiens) (P22303 whole entry, looked up): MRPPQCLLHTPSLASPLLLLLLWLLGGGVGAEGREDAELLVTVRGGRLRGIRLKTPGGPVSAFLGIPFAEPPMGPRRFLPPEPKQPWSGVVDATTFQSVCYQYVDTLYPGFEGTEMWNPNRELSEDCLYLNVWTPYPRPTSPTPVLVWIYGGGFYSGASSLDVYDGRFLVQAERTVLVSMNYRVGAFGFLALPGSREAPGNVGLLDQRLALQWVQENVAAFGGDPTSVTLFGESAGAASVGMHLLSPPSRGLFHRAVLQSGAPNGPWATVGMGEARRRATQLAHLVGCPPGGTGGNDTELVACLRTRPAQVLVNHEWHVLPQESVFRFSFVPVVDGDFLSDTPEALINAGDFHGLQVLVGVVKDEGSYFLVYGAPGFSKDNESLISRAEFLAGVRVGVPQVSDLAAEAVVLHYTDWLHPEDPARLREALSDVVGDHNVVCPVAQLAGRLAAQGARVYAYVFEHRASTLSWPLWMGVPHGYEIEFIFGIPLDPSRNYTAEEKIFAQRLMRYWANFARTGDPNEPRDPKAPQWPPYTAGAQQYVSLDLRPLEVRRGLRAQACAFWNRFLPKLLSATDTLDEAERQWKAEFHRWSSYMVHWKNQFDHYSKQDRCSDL
Chain of Progesterone receptor (Homo sapiens) (P06401 whole entry, looked up): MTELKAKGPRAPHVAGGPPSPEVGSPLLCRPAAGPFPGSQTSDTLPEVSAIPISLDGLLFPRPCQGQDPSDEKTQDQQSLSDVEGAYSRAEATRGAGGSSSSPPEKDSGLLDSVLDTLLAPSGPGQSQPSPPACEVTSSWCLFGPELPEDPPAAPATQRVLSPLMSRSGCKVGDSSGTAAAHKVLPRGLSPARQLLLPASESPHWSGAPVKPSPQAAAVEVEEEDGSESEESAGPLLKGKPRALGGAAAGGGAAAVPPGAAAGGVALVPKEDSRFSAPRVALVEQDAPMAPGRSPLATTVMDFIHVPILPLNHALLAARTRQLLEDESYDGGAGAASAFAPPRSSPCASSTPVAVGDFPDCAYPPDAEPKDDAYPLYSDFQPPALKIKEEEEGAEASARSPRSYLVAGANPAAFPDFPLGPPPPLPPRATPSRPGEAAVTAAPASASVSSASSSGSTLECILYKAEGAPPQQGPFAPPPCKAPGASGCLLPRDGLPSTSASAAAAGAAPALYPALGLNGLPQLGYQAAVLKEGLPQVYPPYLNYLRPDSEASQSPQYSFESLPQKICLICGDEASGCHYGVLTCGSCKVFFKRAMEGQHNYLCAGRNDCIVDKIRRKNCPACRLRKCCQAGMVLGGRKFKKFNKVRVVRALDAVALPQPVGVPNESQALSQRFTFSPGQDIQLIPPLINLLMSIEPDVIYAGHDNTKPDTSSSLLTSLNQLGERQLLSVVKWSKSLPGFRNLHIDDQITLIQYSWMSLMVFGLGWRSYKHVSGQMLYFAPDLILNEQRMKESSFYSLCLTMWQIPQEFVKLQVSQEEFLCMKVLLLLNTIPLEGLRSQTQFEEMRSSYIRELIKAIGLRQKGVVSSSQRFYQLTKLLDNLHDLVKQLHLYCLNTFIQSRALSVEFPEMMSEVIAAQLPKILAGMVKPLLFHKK

Clc1cc(C(Cl)(Cl)Cl)cnc1Cl
active: Potency [6] 61.1 µM | Potency [8] 54.5 µM
inactive: Potency [1] | Potency [2] | Potency [3] | Potency [4] | Potency [5] | Potency [7] | Potency [9] | Potency [10]

N#CCc1ccccc1
inactive: Potency [1] | Potency [2] | Potency [3] | Potency [4] | Potency [5] | Potency [11] | outcome [12] | Potency [13] | Potency [14] | Potency [6] | Potency [7] | Potency [15] | Potency [8] | Potency [9] | Potency [10]

CNC(C)Cc1ccccc1OC (centres undefined)
inactive: Potency [1] | Potency [2] | Potency [3] | Potency [4] | Potency [5] | outcome [12] | Potency [16] | Potency [14] | Potency [17] | Potency [6] | Potency [7] | Potency [15] | Potency [8] | Potency [9] | Potency [10]

O=C(CBr)c1ccccc1
inactive: Potency [1] | Potency [2] | Potency [3] | Potency [4] | Potency [5] | Potency [11] | outcome [12] | Potency [13] | Potency [14] | Potency [17] | Potency [7] | Potency [15] | Potency [8] | Potency [9] | Potency [10]

CCC(C)(NC(=O)c1cc(Cl)c(C)c(Cl)c1)C(=O)CCl (centres undefined)
inactive: Potency [1] | Potency [2] | Potency [3] | Potency [4] | Potency [5] | Potency [16] | Potency [9] | Potency [10]
active: Potency [17] 61.5 µM | Potency [6] 24.5 µM | Potency [7] 21.8 µM

COc1c(C(C)(C)C)cc([N+](=O)[O-])c(C)c1[N+](=O)[O-]
inactive: Potency [1] | Potency [2] | Potency [3] | Potency [4] | Potency [5] | Potency [11] | outcome [12] | Potency [14] | Potency [17] | Potency [6] | Potency [10]
active: Potency [8] 9.61 µM

COP(=O)(OC)O/C(=C/Cl)c1cc(Cl)c(Cl)cc1Cl
active: Potency [18] 14.5 µM | Potency [8] 72.4 µM | Potency [9] 42.2 µM
inactive: Potency [1] | Potency [3] | Potency [4] | Potency [5] | Potency [11] | outcome [12] | Potency [16] | Potency [13] | Potency [14] | Potency [17] | Potency [7] | Potency [10]

O=[N+]([O-])c1cc(C(F)(F)F)cc([N+](=O)[O-])c1Cl
inactive: Potency [2] | Potency [5] | Potency [11] | outcome [12] | Potency [16] | Potency [7] | Potency [9] | Potency [10]
active: Potency [1] 30.8 µM | Potency [4] 13.7 µM | Potency [6] 68.9 µM | Potency [15] 61.4 µM

CC(C)(C)c1cc([N+](=O)[O-])cc([N+](=O)[O-])c1O
inactive: Potency [2] | Potency [11] | outcome [12] | Potency [16] | Potency [17] | Potency [7] | Potency [9] | Potency [10]
active: Potency [1] 19.3 µM | Potency [14] 6.84 µM | Potency [6] 17.2 µM | Potency [15] 21.6 µM | Potency [8] 19.3 µM

Oc1ccc(Cl)c(Cl)c1Cl
active: Potency [8] 63.4 µM
inactive: Potency [1] | Potency [2] | Potency [5] | Potency [11] | outcome [12] | Potency [16] | Potency [13] | Potency [7] | Potency [9] | Potency [10]

COC(N)=O
inactive: Potency [1] | Potency [2] | Potency [5] | Potency [11] | outcome [12] | Potency [13] | Potency [14] | Potency [6] | Potency [7] | Potency [15] | Potency [8] | Potency [9] | Potency [10]
active: Potency [3] 43.3 µM

O=S(=O)(O)C(F)(F)C(F)(F)C(F)(F)C(F)(F)F
active: Potency [6] 54.5 µM
inactive: Potency [1] | Potency [2] | Potency [3] | Potency [5] | Potency [11] | outcome [12] | Potency [17] | Potency [7] | Potency [8] | Potency [9] | Potency [10]

CCCC(=O)Cl
inactive: Potency [1] | Potency [2] | Potency [4] | Potency [5] | outcome [12] | Potency [14] | Potency [17] | Potency [6] | Potency [7] | Potency [15] | Potency [8] | Potency [9] | Potency [10]

Cc1ccccc1C(=O)Nc1cccc(OC(C)C)c1
inactive: Potency [1] | Potency [2] | Potency [5] | Potency [11] | outcome [12] | Potency [13] | Potency [14] | Potency [17] | Potency [7] | Potency [15] | Potency [9] | Potency [10]
active: Potency [8] 13.7 µM

CNP(=O)(OC)Oc1ccc(C(C)(C)C)cc1Cl (centres undefined)
inactive: Potency [1] | Potency [2] | Potency [5] | outcome [12] | Potency [16] | Potency [13] | Potency [14] | Potency [17]
active: Potency [8] 17.2 µM | Potency [9] 71 µM | Potency [10] 79.6 µM

CO[C@@H]1[C@H](OC(=O)NC(=O)CCl)CC[C@]2(CO2)[C@H]1[C@@]1(C)O[C@@H]1CC=C(C)C
inactive: activity change, negative = cytotoxicity [1] -1.81% [at 19 µM] | activity change, negative = inhibition [18] 6.82% [at 18.9 µM] | activity change, negative = cytotoxicity [3] -12.2% [at 18.9 µM] | activity change, negative = cytotoxicity [4] -29% [at 19 µM] | viability change, negative = cytotoxic [5] 3.4% [at 15.8 µM] | activity change, negative = cytotoxicity [11] 8.28% [at 15.8 µM] | activation [12] 3.24% [at 15.8 µM] | activity, negative = inhibition [16] 4.68% [at 10.5 µM] | activation [13] -0.27% [at 11.8 µM] | activity change, negative = cytotoxicity [14] 1.62% [at 19 µM] | caspase activation [17] 1.54% [at 19 µM] | activity change, negative = cytotoxicity [15] -0.84% [at 19 µM] | activity, negative = inhibition [9] 2.96% [at 23.6 µM] | activity change, negative = inhibition [10] 0.618% [at 23.6 µM]
active: Potency [8] 10.6 µM

COC(=O)c1cncn1C(C)c1ccccc1 (centres undefined)
inactive: Potency [1] | Potency [2] | Potency [3] | Potency [5] | Potency [11] | outcome [12] | Potency [14] | Potency [6] | Potency [15] | Potency [8] | Potency [9] | Potency [10]
